Only some compounds are listed: those with a hit (about 6.3% of all), similar ones and a draw of the others.
RORg inh = ROR gamma (mouse) transcription inhibition; P51450; Drosophila S2 Gal4-RORgamma UAS-luciferase reporter, 20 h; Potency, µM (doses to about 53.6 µM), without a hit: at the top dose activity change, negative = inhibition, actives largely listed as inhibitors; 5.4% of 310,000 active; further: on the % scale 0 is the no-effect control and ±100 the full control effect; nearly all actives have a fitted effect of over 60% in size
Target sequence (P51450 whole entry, looked up, the tested form may be a part): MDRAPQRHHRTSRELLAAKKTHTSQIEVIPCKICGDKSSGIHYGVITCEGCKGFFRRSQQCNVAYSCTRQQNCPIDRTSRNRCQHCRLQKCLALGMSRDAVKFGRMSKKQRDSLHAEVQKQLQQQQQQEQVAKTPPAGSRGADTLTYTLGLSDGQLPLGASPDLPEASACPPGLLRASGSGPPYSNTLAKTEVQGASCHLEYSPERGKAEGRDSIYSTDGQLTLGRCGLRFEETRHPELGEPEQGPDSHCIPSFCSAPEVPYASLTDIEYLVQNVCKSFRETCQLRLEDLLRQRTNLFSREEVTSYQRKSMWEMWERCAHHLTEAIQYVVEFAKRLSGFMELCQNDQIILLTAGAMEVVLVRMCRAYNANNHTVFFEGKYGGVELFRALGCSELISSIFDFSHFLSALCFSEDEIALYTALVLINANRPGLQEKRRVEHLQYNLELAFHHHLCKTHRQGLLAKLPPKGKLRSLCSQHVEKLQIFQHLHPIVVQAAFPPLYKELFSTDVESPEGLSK
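Schneider cells (Drosophila), stable Gal4 DBD–ROR gamma + UAS-luc; 1 hr cmpd preincubation; Cu2+ induction 700 uM final; 20 hr ambient; luminescence.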
ATXN2 expr inh = reduces ATXN2 reporter expression in HEK-293 cells; HEK-293 ATXN2-luciferase reporter, luminescence, 24 h; 0.72% of 360,000 active; Potency, µM (doses to about 57 µM), for the others: top-dose activity change, negative = inhibition, actives largely listed as inhibitors; further: on the % scale 0 is the no-effect control and ±100 the full control effect; nearly all actives have a fitted effect of over 55% in size
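ATXN2-luciferase reporter cells (luciferase flanked by upstream and downstream ATXN2 gene portions) were treated 24 h at 37 °C with compounds at up to 57 uM. SteadyGlo luminescence gave expression; GF-AFC fluorescence gave viability.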
S2 tox = viability counter-screen for ATXN expression inhibitors; 0.49% of 400,000 active; Potency, µM (top dose mostly 56.7 µM), usual class: cytotoxic; S2 cells (HEK-293 line with an ATXN2-luciferase reporter) viability, CellTiter-Fluor protease fluorescence, 24 h; further: nearly all actives have a fitted effect of over 40% in size
HepG2 tox = HepG2 cytotoxicity, counter-screen for TGF-b inhibitors. 0.76% of 410,000 active. AID 588856. HepG2 CAGA-GFP viability, ATP luminescence, 18 h. Potency, µM (highest dose often 46.1 µM), without a hit: at the top dose activity change, negative = cytotoxicity, usual class: cytotoxic
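HepG2 CAGA-GFP cells (1000/well, DMEM with 1% FBS) received compound, then TGF-beta at 500 pg/mL final, and were incubated 18 hours at 37 degrees C. Viability was read by CellTiter-Glo luminescence. Media-only wells were set as complete cell-killing and DMSO as no toxicity.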
TGFb SMAD3 inh = inhibitors of TGF-b signaling. HepG2 CAGA-GFP TGF-b/SMAD3 reporter, GFP fluorescence, 18 h; TGF-beta stimulated, 500 pg/mL final. Potency, µM (titrated, usually from 46.1 µM), for inactives: at the highest dose activity, negative = inhibition, most hits filed as inhibitors. 1.2% of 410,000 active; further: on the % scale 0 is the no-effect control and ±100 the full control effect; nearly all actives have a fitted effect of over 65% in size
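Read-out: total well GFP (ex488/em500-530) summed from mean per-cell fluorescence. Cells: HEPG2 CAGA-GFP, 1% FBS DMEM, 18 h at 37 degrees C with 500 pg/mL final TGF-beta. Unstimulated wells served as the full-inhibition control; stimulated DMSO wells = 0%.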
Gal4-VP16 FLuc = counter-screen for ROR gamma inhibitors: Gal4-VP16 reporter. Drosophila S2 Gal4-VP16 UAS-luciferase, luminescence, 20 h. Potency, µM (doses to about 53.6 µM), for inactives: at the highest dose activity, negative = inhibition, hits mostly inhibitors. 3.5% of 310,000 active. AID 2546;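 further: Gal4-VP16 expression switched on by copper sulfate through the metallothionein promoter; on the % scale 0 is the no-effect control and ±100 the full control effect; nearly all actives have a fitted effect of over 50% in size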
Active calls of the source: *; i = inactive; ? = inconclusive; . = no result given; ! = not active in a repeat; [ ] = another dose, or the depositor's remark. The call rests on the fitted dose curve; in most records, active means well fitted curve in the direction sought with a large enough effect; inconclusive means small, poorly fitted or top-dose-only effect, or another doubt; inactive means no such curve, though single readings can be large; an effect the other way counts as inactive or inconclusive. Potency means the concentration at half of the fitted maximal effect.

SMILES	RORg inh	ATXN2 expr inh	S2 tox	HepG2 tox	TGFb SMAD3 inh	Gal4-VP16 FLuc
CCN1CCN(c2ccc(Cl)cc2NC(=O)c2ccco2)CC1	.	.	i	-19%	19%	.
Cc1ccc(/C=c2/sc3nnc(-c4ccccc4Cl)n3c2=O)o1	4.5µM*	-3%	i	5%	-1%	?
CCOc1ccccc1N1C(=O)CN(Cc2ccc(OC)c(OC)c2)C1=S	0%	.	i	-9%	5%	1%
CC1NC(=S)N(C2CCCCC2)C1=O (stereo not drawn)	11µM*	-10%	i	7%	16%	-5%
COc1ccc(-c2cc(C(=O)NCc3ccc(C(F)(F)F)cc3)[nH]n2)c(C)c1	.	-26%	?	-27%	?	.
COC(=O)c1ccc(NC(=O)COc2ccccc2C(=O)Nc2ccccc2)cc1	.	.	.	-5%	5%	.
CC(=O)N1CCC2(CC1)OC(=O)C(C)=C2C(=O)Nc1cc(C)ccc1C	.	.	.	-9%	-25%	.
CCN1CCN(Cc2ccc(NC(=O)c3ccc(C)c(/C=C/c4cnc(Nc5cc(N6CCNCC6)nc(C)n5)cn4)c3)cc2C(F)(F)F)CC1	?	13µM*!	i	18µM*	?	?
COc1ccc(NC2=NC(=S)N(c3ccc(C)cc3)C23CCCCC3)cc1	0.56µM*	-19%	?	-9%	15%	-6%
CC(=O)NC(c1cc(Cl)c2cccnc2c1O)C1CC1 (stereo not drawn)	.	8.9µM*	3.2µM*	-60%	1.6µM*	.
Cc1ccc(-c2nn(-c3ccccc3)c3[nH]c(=O)c(CNCc4ccccc4)cc23)cc1	?	?	.	-55%	?	0%
O=C(O)COc1ccc(/C=C/C(=O)c2ccc3ccccc3c2)cc1	1.6µM*	-7%	i	-28%	-28%	?
Cc1cc(N2CCCC2)ccc1NC(=O)COc1cccc(C(F)(F)F)c1	11µM*	?	i	-36%	?	?
CC(C)CC(=O)Nc1ncc([N+](=O)[O-])s1	44%	-6%	i	-1%	-32%	?
CCOC(=O)c1sc(NC(=O)c2cc(-c3ccc(C)cc3)nc3ccccc23)c(C#N)c1C	35%	9%	i	-12%	?	-10%
CC(NNC(=S)N1CCN(c2ccccn2)CC1)c1nccc2ccccc12 (stereo not drawn)	.	?	11µM*	-12%	?	.
COc1ccc(C(=O)NC(=S)NCc2cccnc2)cc1OC	-12%	-11%	i	1%	18%	-4%
CCCCC(=O)N(C)c1c(C)nc2ccc(C(=O)N3CCNC(=O)C3)cn12	.	9%	i	-18%	14%	.
COc1cc(NC(=S)NC(=O)c2ccccc2C)ccc1NC(=O)c1cccs1	2.5µM*	-9%	i	-10%	5%	8.9µM*
COc1ccc(CCN2C(=O)CCC2(C)c2nnnn2-c2c(C)cccc2C)cc1OC (stereo not drawn)	.	19%	i	.	.	.
CCOc1ccc(NC(=O)c2cn(-c3ccc(OCC)cc3)c(=O)c3cc(OC)c(OC)cc23)cc1	24%	-1%	i	0%	0%	-6%
O=C(CCN1C(=O)/C(=C/c2cccs2)SC1=S)NC1=NCCS1	16µM*	-11%	i	-1%	?	?
Cc1ccccc1CSCC(=O)NC(=O)NCc1ccco1	13%	3%	i	-2%	-15%	?
CC(=O)NC(c1ccco1)c1cc(Cl)c2cccnc2c1O (stereo not drawn)	.	8.9µM*	?	-37%	?	.
COc1ccc(C(=O)NC(=S)NCc2ccco2)cc1	6.3µM*	22%	i	-23%	17%	11µM*
O=C(COc1ccc2c(c1)OCO2)Nc1nccs1	10µM*	?	i	-52%	-3%	?
CC1CCC(NC(=O)CCc2cn(Cc3ccccc3Cl)c3ccccc23)CC1 (stereo not drawn)	.	.	.	-21%	16µM*	.

Screening data as filed in PubChem.
